Data as given in PubChem BioAssay AID463187 (University of Pittsburgh Molecular Library Screening Center, 2010).
Several values for one entry are separate records, joined by “and”; a condition that tells them apart may be missing. Equal values may be shown once. Among all 220,000 compounds or so, about 1,500 (0.68%) were called active.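 Rule for the calls: active = Hck-Nef kinase inhibition above about 50% (limit read from the data); inactive = inhibition below that limit.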 The sample as a whole holds a higher share of actives than the screen did.

These compounds were tested against Tyrosine-protein kinase HCK (Homo sapiens) (UniProt P08631) (assay: Hck:Nef complex kinase activity blockers – biochemical, Z-Lyte FRET, 384-well, Hck-YEEI, primary screen (AID 463187;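 note: 0% = DMSO with Hck plus Nef and 100% = Hck alone without Nef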)). Conditions: Recombinant Hck-YEEI plus Nef, Z-Lyte FRET kinase assay; at 20 µM; stronger effect = higher value.
Chain of Tyrosine-protein kinase HCK (Homo sapiens) (P08631 whole entry, looked up): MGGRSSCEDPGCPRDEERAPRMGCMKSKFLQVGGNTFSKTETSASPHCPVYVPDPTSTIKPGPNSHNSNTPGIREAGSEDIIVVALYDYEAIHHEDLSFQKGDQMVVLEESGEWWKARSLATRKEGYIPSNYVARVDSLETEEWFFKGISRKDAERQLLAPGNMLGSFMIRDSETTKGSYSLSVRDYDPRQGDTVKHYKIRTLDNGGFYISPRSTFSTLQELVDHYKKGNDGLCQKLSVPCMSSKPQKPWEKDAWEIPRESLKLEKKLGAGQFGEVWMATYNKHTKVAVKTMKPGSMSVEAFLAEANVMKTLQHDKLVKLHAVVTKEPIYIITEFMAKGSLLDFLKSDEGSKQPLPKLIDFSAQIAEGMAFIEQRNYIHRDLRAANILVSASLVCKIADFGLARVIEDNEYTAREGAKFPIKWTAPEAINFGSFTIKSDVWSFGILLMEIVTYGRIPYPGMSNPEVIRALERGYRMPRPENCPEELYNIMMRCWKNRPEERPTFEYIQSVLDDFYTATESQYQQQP

inhibition, inactive:
O=c1cc(-c2ccccc2)[nH]c2cc(F)ccc12 2.23%
CCOC(=O)COc1cc(O)c2c(=O)cc(-c3ccccc3)oc2c1 20.1%
COc1ccc(NC(=S)NCc2cccs2)c(OC)c1 0.854%
O=C(Cc1c(O)c2ccccc2[nH]c1=O)NCc1ccccc1 2.47%
COc1ccc(CCNCC(O)Cn2ccc3ccccc32)cc1OC (stereo unspecified) 37.4%
O=C(NCc1ccco1)c1nn2cccnc2c1Cl 20.7%
c1ccc(-c2cc3c(NCC4COc5ccccc5O4)ncnc3s2)cc1 (stereo unspecified) 5.9%
CC(C)CNC(=O)/C=C/C(=O)O -8.82% and 22%
CSCC[C@H](NC(=O)CCCn1nnc2ccccc2c1=O)C(=O)O 4.6%
NC(=O)C[C@@H]1NC(=O)CNC(=O)c2cc([N+](=O)[O-])cc(I)c2NCCC(C(N)=O)NC1=O (stereo partly specified) -7.95%
CCOC(=O)N/N=C/c1cccnc1 -26.2%
Cc1cc(NC(=O)CN2C(=O)NC(CCc3ccccc3)C2=O)no1 (stereo unspecified) -23.9%
O=C(/C=C/c1ccc(F)cc1)Nc1cccc(S(=O)(=O)Nc2cccc(C(F)(F)F)c2)c1 2.87%
COc1cccc(C(=O)N2CCCC(CCC(=O)NCc3ccc(F)c(F)c3)C2)c1 (stereo unspecified) 18.6%
CCn1c(=N)c(S(=O)(=O)c2ccc(F)cc2)cc2c(=O)n3ccccc3nc21 11.1%
N=c1ccn(CC(=O)NC(N)=O)c2ccccc12 0.937%
CCc1nnc(NC(=O)CSc2nc(SC)ns2)s1 8.82%
CCOC(=O)/C(C#N)=C/c1cn(CCC(=O)O)nc1-c1ccc(Br)cc1 20.2%
COc1cc(NC(=O)COC(=O)CSc2ccc3ccccc3c2)c(C)cc1[N+](=O)[O-] 2.59%
Brc1ccc(C2=CC(c3ccco3)n3ncnc3N2)cc1 (stereo unspecified) -4.23%
Cc1cccc(-n2c(SCC(N)=O)nc3c(c2=O)C2(CCCCC2)Cc2ccccc2-3)c1 6.81%
COc1ccc(C2=NN(C(=O)CCC(=O)O)C(c3cccs3)C2)cc1OC (stereo unspecified) 19.1%
O=C(COC(=O)c1ccccc1NC(=O)c1ccco1)Nc1ccc2c(c1)OC(F)(F)O2 5.95%
Cc1cccc(NS(=O)(=O)c2ccc(C)c(C(N)=O)c2)c1 -7.85%
COc1cc(N=Cc2c(O)[nH]c3ccccc23)cc(OC)c1OC 34.4%
C/C(CC(=O)Nc1ccc(C)cc1C)=N\NC(=O)C(C)C 14.7%
Cc1cccc(N2CCN(C(=O)CN(C)S(=O)(=O)c3ccc4c(c3)CCC(=O)N4)CC2)c1C 0.348%
CCOC(=O)c1ccc[n+](CC(=O)Nc2ccccc2OC(F)F)c1 3.79%
Clc1ccccc1CSc1nnc(-c2ccco2)c(-c2ccco2)n1 21.2%
O=C(O)Cc1sc(-c2ccccc2)nc1-c1cccs1 -10.1%
CCC(O)C1CCN(Cc2cn(-c3ccc(OC)cc3)nc2-c2cccc(F)c2)CC1 (stereo unspecified) -11.2%
O=C(COc1ccc([N+](=O)[O-])cc1)Nc1ccc(N2CCCC2)cc1 1.04%
Cc1c(Cc2ccccc2)c(=O)oc2cc(OCC(N)=O)ccc12 28.6%
CCOc1cccc(/C=N/N2C(=O)CSC2=S)c1O -22.8%
CCc1ccc(C(=O)CSc2nnc(C)c(=O)[nH]2)cc1 10.1%
CCOc1ccccc1Oc1cn[nH]c1-c1ccc(OC)cc1O 26.3%
C=C(C)COc1ccc(-c2n[nH]c(C)c2-c2ccccc2OC)c(O)c1 12.1%
CS(=O)(=O)N(CC(=O)N1CCN(Cc2ccccc2)CC1)c1ccc2c(c1)OCCO2 1.45%
COC(=O)C1=CN(C)C=C(C(=O)OC)C1c1ccc(Cl)cc1Cl 9.15%
Cc1ccc2nc(-c3ccccn3)cc(C(=O)Nc3ccc4c(c3)OCO4)c2c1 -2.84%
COc1ccc2oc(=O)c(C(=O)O)cc2c1 -0.521%
Cc1ccc(NC(=O)CN(C)CC(=O)Nc2cccc(F)c2)cc1[N+](=O)[O-] -0.303%
NC(=O)Nc1ccccc1C(=O)NCCc1ccccc1 1.58%
Cc1cc(Br)ccc1SCC(=O)OCC(=O)NCc1ccc2c(c1)OCO2 -1.74%
FC(F)(F)c1ccc(CN2C[C@@H]3C(c4ccccc4)C4(c5ccccc5)CC3(C4)[C@H]2c2ccccc2)cc1 (stereo partly specified) 17.4%
O=C(CCSCCc1ccccn1)Nc1nccs1 7.74%
COC(=O)CCCC1=CC2=CC(=O)C(C)(OC(=O)c3cccs3)C(=O)C2=CN1CC(C)C (stereo unspecified) 23.4%
Cc1cc(C)nc(NNC2=CC(=O)CC(C)(C)C2)n1 22.8%
CC(=O)NC(=S)NNC(=O)c1ccc(Br)cc1 -1.36%
CCCC(=O)Nc1nc2ccc(NC(=O)c3c(F)c(F)c(OC)c(F)c3F)cc2s1 13.4%
CS(=O)(=O)N(CC(O)Cn1c2ccccc2c2ccccc21)c1cccc2ccccc12 (stereo unspecified) 0.481%
CO/N=C(\N)c1ccc([N+](=O)[O-])cc1 3.14%
O=[N+]([O-])c1ccc(F)cc1Oc1nc(-c2cccnc2)nc2ccccc12 13.2%
CC(C)n1c(-c2cccs2)nc2ccccc21 10.6%
COc1ccccc1C(=O)Nn1c(-c2cccs2)nc2ccccc2c1=O 2.4%
O=C(N/N=C/c1ccco1)c1ccc(C(=O)N/N=C/c2ccco2)o1 -0.711%
O=S(=O)(Cc1ccccc1)c1nc2ccccc2n1Cc1ccccn1 5.67%
CCn1c(NC(=O)c2ccccc2)c(-c2cccs2)c(=O)c2ccccc21 -2.03%
COc1ccc(C(=O)Nc2ccc(S(=O)(=O)Nc3onc(C)c3C)cc2)cc1OC 2.01%
C/C=C(\C)C(=O)N1CC2(CC(c3cccc(NC(=O)CCCCC)c3)=NO2)C[C@@H]1C(N)=O (stereo partly specified) 35.8%
Cc1cc(CNC(=O)c2cccc([N+](=O)[O-])c2)c2ccccc2n1 20.7%
COCc1cc(C)nc2sc(C(=O)NC3CCCCC3)c(N)c12 1.3%
CN(C)CC(C)(C)CNC(=O)c1cc(Br)cc(Br)c1O 21.9%
CCc1ccc(NC(=O)N[C@H](C(=O)O)C(C)CC)cc1 (stereo partly specified) -2.07%
Cc1ccc(C(=O)CS(C)(=O)=O)cc1 1.08%
CCc1cccc2c(=O)c(C(=O)NCCCOC)c[nH]c12 -18.3%
Cc1cccc2cc(CN(C(=O)c3cccs3)c3ccccc3)c(=O)[nH]c12 3.68%
CC(C)(C)NC(=O)COC(=O)c1cc(Br)ccc1Cl -0.533%
COc1ccc(Cl)cc1S(=O)(=O)N1CCC(O)(c2ccc(Cl)cc2)CC1 3.69%
Cc1nc2nc(SCC(=O)c3ccccc3)[nH]c2cc1Br 16.2%
O=C(c1cnn(-c2ccc(Cl)cc2)c1)c1ccccc1O 17%

inhibition, active:
CC(C)(C)OC(=O)NCCCCCC(=O)N/N=C/c1coc2ccccc2c1=O 76.3%
CCc1ccc(Nc2nnc(SCC(=O)c3ccc4c(c3)NC(=O)CO4)s2)cc1 105%
Cc1ccc(-c2cc(C(=O)NCc3cn(C)nc3C)c3cc(Br)ccc3n2)cc1 50.4%
CC(C)n1cnc2c(Nc3cccc(Cl)c3)nc(N(CCO)CCCO)nc21 112%
O=[N+]([O-])c1cccc(Nc2c3ccccc3nc3ccccc23)c1 64.5%
Cc1cc(/C=N/Nc2ccc([N+](=O)[O-])cn2)c(C)n1-c1cccc(C(=O)O)c1 58.6%
O=C(O)CCn1cc(/C=C/C(=O)c2ccc(Cl)cc2)c(-c2cccc(Br)c2)n1 55%
COC(=O)Cc1cc(=O)oc2c(C)c(O)ccc12 58.3%
Cc1ccc(-c2nc(SCC(=O)Nc3ccccc3OC(F)F)c3c(C)c(C(=O)O)sc3n2)cc1 98.6%
CCCCN(CCCC)CC(O)Cn1c2ccccc2c(=O)c2ccccc21 (stereo unspecified) 119%
O=[N+]([O-])C(=c1ccc2c(c1)N1C3=C(CCCC3)CC3CCCCC31N=2)[N+](=O)[O-] (stereo unspecified) 73%
CC(=O)Oc1ccc2c(C)c(CC(C)O)c(=O)oc2c1 (stereo unspecified) 81.8%
O=C(Cc1ccccc1)Nc1cccc(C(=O)N/N=C/c2ccco2)c1 54.9%
Cc1cccn2c(=O)c3cc(C#N)c(=O)n(CCCN4CCOCC4)c3nc12 178%
OC(c1nnc(-c2ccccc2)o1)c1cccs1 (stereo unspecified) 52.9%
O=C(OCC1O[C@@H](OC(=O)c2cc(O)c(O)c(O)c2)[C@@H](OC(=O)c2cc(O)c(O)c(O)c2)[C@@H](OC(=O)c2cc(O)c(O)c(O)c2)[C@@H]1OC(=O)c1cc(O)c(O)c(O)c1)c1cc(O)c(O)c(O)c1 (stereo partly specified) 97.6%
C=C(C)COc1ccc(-c2nc(N)ncc2-c2ccccc2OC)c(O)c1 68.8%
Cc1ccc2nc(/C(C#N)=C\c3ccc(OC(=O)c4cccs4)cc3)[nH]c2c1 57.1%
Cc1cccc(-[n+]2c(-c3cccc(Br)c3)[nH]c3nc4ccccc4nc32)c1 50.4%
O=[N+]([O-])c1cc(Cl)cc(/C=N/NC(=S)Nc2cc(S(=O)(=O)N3CCOCC3)ccc2Cl)c1O 68.6%
